USP28 inh: inhibitors of human USP28 deubiquitinase; purified USP28, Ub-rhodamine cleavage fluorescence, 30 min; inhibition, % at 25 µM; AID 1645857, 2021; actives 3% (n = 47,000); Ubiquitin carboxyl-terminal hydrolase 28 (Homo sapiens), Q96RU2
USP30 block: inhibitors of human USP30 deubiquitinase | purified USP30, Ub-rhodamine cleavage fluorescence | inhibition, % at 25 µM | Ubiquitin carboxyl-terminal hydrolase 30 (Homo sapiens), Q70CQ3 | actives 5.3% (n = 47,000)
USP17 block: inhibitors of human USP17 deubiquitinase | Ubiquitin carboxyl-terminal hydrolase 17-like protein 5 (Homo sapiens), A8MUK1 | purified USP17, Ub-rhodamine cleavage fluorescence, 3 h | inhibition, % at 50 µM | actives 6.5% (n = 47,000)
OTUD3 block: inhibitors of human OTUD3 deubiquitinase. AID 1645858, 2021. inhibition, % at 25 µM. purified OTUD3, Ub-rhodamine fluorescence, 2 h. OTU domain-containing protein 3 (Homo sapiens), Q5T2D3. actives 0.7% (n = 47,000)
* marks the source's active call; other numbers are inactive results; i = inactive; · = no result shown. A selection: hits, their analogues and other compounds. The true share with any hit is near 11%. Rule as the data show it: active = inhibition above about 30%; inactive = the rest.

SMILES	USP28 inh	USP30 block	USP17 block	OTUD3 block
Cc1cc2nc(N3CCCCC3C)c3ccccc3n2n1 (stereo not drawn)	-5	-8	-29	-2
COc1cccc(C(=O)Nc2cccc(N3CCCC3=O)c2)c1OC	-6	6	0	0
Cn1c(N2CCCCCC2)nc2c1c(=O)n(Cc1ccccc1Cl)c(=O)n2C	-6	-5	-9	-3
COc1ccc(CCNC(=O)c2c(N)n(-c3cccc(Cl)c3)c3nc4ccccc4nc23)cc1	-22	-102	65*	-29
CN(Cc1ccccc1)S(=O)(=O)c1ccc(NC(=O)c2ccc(Cl)cc2)cc1	-4	31*	15	-1
Cc1ccc(NC(=O)c2ncn3c2CN(C)S(=O)(=O)c2ccccc2-3)cn1	-18	-47	-30	-12
O=C(Nc1ccccn1)N1C[C@@H]2c3nccn3-c3ccccc3[C@@H]2C1	9	34*	14	13
O=C1COc2ccc(NC(=O)N3CCN(C(c4ccccc4)c4ccccc4)CC3)cc2N1	3	-14	3	-3
Cc1cc(Cl)ccc1NC(=O)c1cc(-c2cccnc2)n[nH]1	93*	23	67*	-1
COc1ccc(CNC(=O)CCc2ccc3nc(NC(=O)C(C)C)sc3c2)cc1	0	33*	11	0
CC(=O)Nc1ccc(NC(=O)Cc2csc(COc3ccc(C)cc3)n2)cc1	·	·	52*	16
CCN1CCc2c(sc(NC(=O)CSc3ccc(Cl)cc3)c2C(N)=O)C1	15	28	34*	-3
CC1(c2nc(-c3ccccc3)no2)CCCN(Cc2ncon2)C1 (stereo not drawn)	-6	17	-11	-1
O=C1CN(C(=O)COC(=O)CCCN2C(=O)c3cccc4cccc(c34)C2=O)c2ccccc2N1	46*	49*	62*	1
Clc1cccc(-n2cc(-c3ccccc3)c3c(NCc4ccccn4)ncnc32)c1	53*	75*	70*	7
CCC(=O)Nc1ccc(-n2cnc(C(=O)NC3CCCC3)c2)nc1	6	32*	10	6
Cc1nnc2c(NC3CCN(Cc4ccccc4)CC3)nc3ccccc3n12	-3	-20	-7	-1
CCc1ccc(NC(=O)Cn2c(N3CCOCC3)nc3cc(C)n(C)c3c2=O)cc1	8	33*	40*	10
COc1ccc(-c2noc([C@@H]3C[C@H](NC(=O)c4ccccc4)CN3C)n2)cc1	-5	-47	-64	-4
O=C(CSc1nc2ccncc2[nH]1)Nc1ccc(Br)cc1F	0	19	61*	-1
O=C(Nc1cc(-c2ccccn2)no1)c1cccc(F)c1	7	4	4	-1
COc1ccc(-c2cc(C(=O)N3CCN(c4ccccn4)CC3)[nH]n2)cc1	21	11	46*	10
O=S(=O)(NC1CC1)c1ccc(-c2ccn[nH]2)o1	·	·	0	-1
O=C(Cc1ccccc1)NCCc1ccccc1	-7	-53	-1	-9
O=C(NC1CCC1)[C@H]1C[C@@H]2CN(Cc3ccc(Cl)cc3)C[C@H]1O2	4	9	-10	3
SMILES	USP28 inh	USP30 block	USP17 block	OTUD3 block
Cc1ccc(-c2ncc(NC(=O)COc3cccc(C)c3)cn2)cc1	-30	-69	-12	-12
O=C(CC1C(=O)N(CC2CCCO2)c2nc3ccccc3n21)Nc1ccc(F)cc1 (stereo not drawn)	4	-7	-18	3
O=S(=O)(NCCc1nc(-c2ccc(Cl)cc2)no1)c1ccc(F)cc1	18	39*	26	27
COc1ccccc1/C=C/C(=O)NC(Cc1ccccc1)c1nc2ccccc2[nH]1 (stereo not drawn)	-2	-89	45*	-5
Cc1cc(C2CCCN2C(=O)c2cc(-c3cccc(Cl)c3)on2)on1 (stereo not drawn)	7	7	-8	-13
O=C(NCCC1=CCCCC1)c1ccc(-c2cccnc2)nc1	10	17	0	7
CNc1nc(C2(C)CCCN(C(=O)c3cnccn3)C2)cn2cccc12 (stereo not drawn)	-28	-101	-31	-17
O=C(NCc1ccccc1Cl)C1CCCN(c2nc3ccsc3c(=O)s2)C1 (stereo not drawn)	0	-36	55*	0
O=C1NC2(CCN(S(=O)(=O)c3ccc(F)c(Cl)c3)CC2)Nc2ccccc21	-7	-2	50*	-3
CCn1c(C(=O)O)c(CNCc2cccc(Cl)c2)c2ccc(OC)cc21	-3	-8	-1	-4
CCOc1ncccc1C(=O)NC1CCCc2ccccc21 (stereo not drawn)	26	32*	15	15
COc1ccc(Cl)cc1NCc1nc2nc(C)c(C)c(=O)n2[nH]1	-7	12	1	-7
Cc1ccc(C(=O)C2CC(=O)Nc3c2c(C)nn3-c2ccc(C)c(C)c2)s1 (stereo not drawn)	12	50*	70*	-1
NC(=O)c1cc(NC(=O)c2ccc3ccccc3c2)cc(C(N)=O)c1	57*	66*	66*	7
O=C(Nc1ccccc1)c1cn(-c2ccc(S(=O)(=O)N3CCCC3)cn2)cn1	6	19	13	12
COc1ccc2nc(NC(=O)C(CC(C)C)NS(=O)(=O)c3ccc4c(c3)CCN4C(C)=O)sc2c1 (stereo not drawn)	10	5	74*	2
NS(=O)(=O)c1cccc(NCc2nc3scc(-c4ccccc4)c3c(=O)[nH]2)c1	48*	32*	43*	10
Cc1ccccc1NC(=O)Cc1nc(-c2cccc3ccccc23)cs1	14	17	47*	0
O=C(COc1cccc(F)c1)NC(Cc1ccccc1)c1nc2ccccc2[nH]1 (stereo not drawn)	-2	11	46*	-6
O=C(C1CCCN(S(=O)(=O)N2CCOCC2)C1)N1CCN(c2ccc(Cl)cc2)CC1 (stereo not drawn)	11	20	5	9
COc1cc(NC(=O)CSc2nnc(-c3cc4ccccc4n3C)o2)cc(OC)c1	15	49*	20	20
Cn1c(=O)c(C(=O)Nc2ccc(Br)cc2F)nc2ccccc21	-5	4	46*	-5
O=c1[nH]c2ccccc2c(=O)n1CCc1nc(-c2ccc3c(c2)OCO3)no1	5	1	8	3
COc1cc(O)c2c(c1)C(=O)c1cc3c(c(O)c1C2=O)[C@@H](O[C@@H]1O[C@@H](C)[C@H](O)[C@H](O)[C@H]1OC)[C@H](OC)[C@](C)(O)C3=O	-223	i	-167	-176
COc1ccc(Cc2nc3c4c(ncn3n2)Oc2c(c(C)nn2-c2ccccc2)C4c2ccccc2OC)cc1 (stereo not drawn)	-10	7	-15	-2
COC1/C=C/OC2(C)Oc3c(C)c(O)c4c(c3C2=O)C(=O)C=C(NC(=O)/C(C)=C\C=C\C(C)C(O)C(C)C(O)C(C)C(OC(C)=O)C1C)C4=O (stereo not drawn)	9	-61	64*	4
COc1ccc(C(C)=O)cc1COC(=O)c1oc2ccc(Br)cc2c1C	0	-58	21	-9
CC(=O)Nc1cc(-c2cnn(C)c2)cn2c(-c3cnn(C)c3)cnc12	-37	-184	-4	-43
CCOC(=O)N1CCN(S(=O)(=O)c2ccc(F)c(C(=O)Nc3ccccc3Cl)c2)CC1	5	36*	2	6
CCS(=O)(=O)N1Cc2ccccc2CC1C(=O)N=c1sc2ccccc2n1C (stereo not drawn)	8	-101	0	-33

Screens from PubChem BioAssay.
